Screens deposited in PubChem by Sanford-Burnham Center for Chemical Genomics.
SENP8 block-1: inhibitors of human SENP8 protease; Q96LD8; recombinant SENP8, Nedd8 substrate fluorescence; inhibition, % at 20 µM; 360,000 compounds, 0.64% hits; in the data active means inhibition mostly above about 40%, no sharp cut-off; inactive means mostly below about 27%
SENP7 inh: inhibitors of human SENP7 protease; Q9BQF6; AID 434973; 330,000 compounds, 1.5% hits; inhibition, % at 5 µM; recombinant SENP7, Z-RLRGG-aminoluciferin luminescence, 40 min;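 active means inhibition above about 50% at the single test dose, limit read from the data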;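 further: plate controls were DMSO with enzyme for no effect and no enzyme buffer wells for full effect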
PPC-1+TRAIL kill: compounds killing PPC-1 cancer cells with TRAIL present (potentiator screen, no TRAIL-free arm); cell killing (% activity), % at 4 µM or 5 µM; AID 1443; 220,000 compounds, 0.41% hits; PPC-1 cells + TRAIL, ATPLite viability luminescence;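 active means cell killing above 50% in the first pass at 4 µM, then a duplicate retest at 5 µM averaging 50% or more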;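 further: plate controls were cells with TRAIL plus DMSO for no effect and medium-only wells lacking cells for full effect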
SENP8 block-2: blocks the human protease SENP8; purified SENP8, Z-RLRGG-aminoluciferin cleavage, luminescence; inhibition, % at 10 µM; 330,000 compounds, 1.2% hits; in the data active means inhibition above about 50%
SENP6 inh: inhibitors of human SENP6 protease; 330,000 compounds, 1.8% hits; Q9GZR1; inhibition, % at 10 µM; Recombinant SENP6 catalytic domain, aminoluciferin luminescence; AID 2599;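 active means inhibition above about 50% at the single tested dose, limit read from the data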;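 further: plate controls were DMSO wells with enzyme for no effect and DMSO wells lacking enzyme for full effect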
Target sequence (Q9GZR1 628-1112 limits assumed): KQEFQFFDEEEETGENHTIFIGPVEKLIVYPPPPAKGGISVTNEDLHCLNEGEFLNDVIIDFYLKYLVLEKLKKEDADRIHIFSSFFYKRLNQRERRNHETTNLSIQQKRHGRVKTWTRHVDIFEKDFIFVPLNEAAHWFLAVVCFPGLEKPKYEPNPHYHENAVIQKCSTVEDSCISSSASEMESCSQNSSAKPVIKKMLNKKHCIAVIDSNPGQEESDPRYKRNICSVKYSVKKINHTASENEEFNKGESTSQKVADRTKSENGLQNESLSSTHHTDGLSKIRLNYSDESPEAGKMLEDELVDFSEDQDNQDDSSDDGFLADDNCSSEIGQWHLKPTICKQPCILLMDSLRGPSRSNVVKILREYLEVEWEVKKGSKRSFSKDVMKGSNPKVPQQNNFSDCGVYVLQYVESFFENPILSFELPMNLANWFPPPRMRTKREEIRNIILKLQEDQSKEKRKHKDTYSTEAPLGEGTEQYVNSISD
TRAIL sens C8: sensitizes caspase-8 expressing cells to TRAIL. AID 624354. 360,000 compounds, 1% hits. inhibition (viability loss, TRAIL sensitization), % at 10 µM. NB7+C8 cells + TRAIL, ATPlite viability luminescence;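 active means compounds causing at least 50% loss of cell viability in the single-dose screen, relative to plate controls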
SENP8 confirm: human SENP8 inhibition, confirmed; shares compounds with SENP7 inh; Recombinant SENP8, Z-RLRGG-aminoluciferin luminescence, 60 min; inhibition, % at 12.5 µM; 6,200 compounds, 40% hits; AID 488912;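 active means mean inhibition across replicates above about 50%, limit read from the data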
SENP6 confirm: human SENP6 inhibition, confirmed. inhibition, % at 12.5 µM. 6,200 compounds, 58% hits. shares compounds with SENP7 inh. recombinant SENP6, Z-RLRGG-aminoluciferin luminescence
SENP7 conf: human SENP7 inhibition, confirmed. AID 488917. inhibition, % at 12.5 µM. 6,200 compounds, 69% hits. shares compounds with SENP7 inh. recombinant SENP7, Z-RLRGG-aminoluciferin luminescence, 40 min
Casp3 select: selectivity test for SENP inhibitors: human caspase-3 inhibition. purified caspase-3, Z-DEVD-aminoluciferin luminescence, 60 min. inhibition, % at 12.5 µM. 6,200 compounds, 60% hits. shares compounds with SENP7 inh;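 active means mean inhibition above about 50%, limit read from the data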;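 further: plate controls were enzyme with DMSO for no effect and wells without caspase-3 for full effect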
Target sequence (P42574 28-227 limits assumed): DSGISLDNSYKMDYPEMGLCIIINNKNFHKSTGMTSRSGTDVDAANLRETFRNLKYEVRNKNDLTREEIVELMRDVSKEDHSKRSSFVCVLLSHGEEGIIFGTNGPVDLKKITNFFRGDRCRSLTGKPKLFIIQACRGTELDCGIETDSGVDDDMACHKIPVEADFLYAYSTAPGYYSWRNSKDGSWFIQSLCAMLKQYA
Luc interf: luminescence interference (SENP counter-screen); shares compounds with SENP7 inh; Pre-incubated SENP8/Z-RLRGG-aminoluciferin, luciferase luminescence interference; inhibition, % at 12.5 µM; 6,200 compounds, 39% hits;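 active means mean inhibition above about 50% when retested at one dose, limit read from the data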;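 further: plate controls were DMSO wells with completed reaction for no effect and substrate without enzyme for full effect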
Starred values were filed as active, the others as inactive. An excerpt weighted towards active compounds, which were near 3% of everything screened.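 How the source made its calls, unless noted: active means mean inhibition above about 50% in the one-dose retest (limit read from the data); inactive means the rest.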

O=C(O)/C=C\C(=O)Nc1ccc(N2CCN(c3ccc(Cl)cc3)CC2)cc1 was read as SENP8 block-1 39.4, SENP7 inh -1.2, PPC-1+TRAIL kill 13.5, SENP8 block-2 -3.2, SENP6 inh -0.2 and TRAIL sens C8 4.5.
For Cc1ccc(OC/C(O)=C(\C#N)c2nc3ccccc3s2)cc1 the results were SENP8 block-1 1.6, SENP7 inh 18.6, PPC-1+TRAIL kill 32.0, SENP8 block-2 75.9*, SENP6 inh 69.7*, TRAIL sens C8 5.5, SENP8 confirm 77.6*, SENP6 confirm 80.1*, SENP7 conf 75.9*, Casp3 select 75.3* and Luc interf 42.9.
For Cc1ccc(-c2ccc3c(c2)O[C@H](CN(C)Cc2cncnc2)[C@@H](C)CN([C@H](C)CO)S3(=O)=O)cc1 the results were SENP8 block-1 15.5 and TRAIL sens C8 6.7.
Screening O=C1/C(=C/c2ccco2)CCc2ccccc21 returned SENP8 block-1 -50.0, SENP7 inh -1.2, PPC-1+TRAIL kill 8.6, SENP8 block-2 74.7*, SENP6 inh 87.4*, TRAIL sens C8 23.1, SENP8 confirm 96.8*, SENP6 confirm 99.3*, SENP7 conf 102.4*, Casp3 select 96.4* and Luc interf 93.8*.
For CCOC(=O)C1CCN(Cc2cnc(Oc3ccc(C(C)(C)C)cc3)s2)CC1 the results were SENP8 block-1 11.5, SENP7 inh 102.1*, PPC-1+TRAIL kill 3.5, SENP8 block-2 1.3, SENP6 inh 3.8, TRAIL sens C8 3.5, SENP8 confirm 2.9, SENP6 confirm 0.2, SENP7 conf 1.3, Casp3 select 1.4 and Luc interf -1.6.
NC(=O)c1ccccc1NC(=O)Nc1cccc(Cl)c1 was read as SENP8 block-1 -161.9, SENP7 inh 92.1*, PPC-1+TRAIL kill 10.5, SENP8 block-2 81.9*, SENP6 inh 60.5*, TRAIL sens C8 -23.2, SENP8 confirm 86.5*, SENP6 confirm 87.3*, SENP7 conf 99.4*, Casp3 select 81.8* and Luc interf 88.7*.
O=C(NCc1ccccn1)c1ccc(Cl)s1 was read as SENP8 block-1 4.9, SENP7 inh 8.0, PPC-1+TRAIL kill 6.5, SENP8 block-2 5.6, SENP6 inh -7.4 and TRAIL sens C8 -2.0.
For CN(C(=O)COC(=O)c1ccc(Cl)c(S(=O)(=O)NCc2ccccc2)c1)C1CCS(=O)(=O)C1 (stereo not drawn) the results were SENP8 block-1 10.2 and TRAIL sens C8 -8.7.
For COc1ccccc1/C=N/NC(=Nc1ccc(C)cc1)c1nc2ccccc2s1 the results were SENP7 inh 8.4, PPC-1+TRAIL kill 36.0, SENP8 block-2 -0.3 and SENP6 inh -21.6.
Screening CN(C)c1ccc(CNC(=O)C2(C)Cc3c(-c4cccc(C(N)=O)c4)ccnc3O2)cc1 (stereo not drawn) returned SENP8 block-1 23.6 and TRAIL sens C8 5.4.
Screening O=[N+]([O-])c1ccc(N/N=C/c2ccccc2O)cc1 returned SENP8 block-1 -84.3, SENP7 inh 49.8, SENP8 block-2 58.4*, SENP6 inh 69.6*, TRAIL sens C8 11.6, SENP8 confirm -2.4, SENP6 confirm 41.0, SENP7 conf 83.2*, Casp3 select 26.0 and Luc interf 19.1.
For Cc1nn(-c2ccccc2)c(C)c1C(=O)OCC(=O)Nc1ccccc1 the results were SENP8 block-1 -0.8, SENP7 inh 80.9*, SENP8 block-2 75.4*, SENP6 inh 82.7*, TRAIL sens C8 12.0, SENP8 confirm 77.3*, SENP6 confirm 76.0*, SENP7 conf 94.5*, Casp3 select 82.6* and Luc interf 74.2*.
For Cc1ccc(NC(=O)c2cc(-c3ccccc3)nn2-c2ccccc2)cc1 the results were SENP8 block-1 8.6, SENP7 inh -2.6, PPC-1+TRAIL kill 15.4, SENP8 block-2 -7.8, SENP6 inh -8.1 and TRAIL sens C8 3.0.
For Cc1ccc(NC(=O)c2ccc([N+](=O)[O-])o2)cc1C the results were SENP8 block-1 15.5, SENP7 inh 87.3*, PPC-1+TRAIL kill 23.8, SENP8 block-2 60.7*, SENP6 inh 75.9*, TRAIL sens C8 10.2, SENP8 confirm 80.8*, SENP6 confirm 80.4*, SENP7 conf 94.1*, Casp3 select 78.6* and Luc interf 79.8*.
Screening CC(=O)N1C(=O)N(C(C)=O)C2C1N(C)C(=O)N2C(C)=O (stereo not drawn) returned SENP8 block-1 15.2, SENP7 inh 5.2, PPC-1+TRAIL kill 9.6, SENP8 block-2 1.4, SENP6 inh -11.3 and TRAIL sens C8 -6.7.
Screening Cc1ccc(NC2=C(Cl)C(=O)c3ccccc3C2=O)cc1 returned SENP8 block-1 1.5, PPC-1+TRAIL kill 22.0 and TRAIL sens C8 48.3.
Screening COc1ccccc1-c1nc(-c2ccc(C)nc2OC)no1 returned SENP8 block-1 -5.1, SENP7 inh 25.7, PPC-1+TRAIL kill 18.1, SENP8 block-2 -1.2, SENP6 inh 17.5 and TRAIL sens C8 14.1.
Screening O=C1NC[C@H](CCCCN2C[C@H](Cc3ccccc3)N(Cc3ccccc3)C(=O)C2=O)N(CCc2ccccc2)C1=O returned SENP8 block-1 25.9 and TRAIL sens C8 0.5.
`COc1cccc(-c2cc(C(=O)Nc3cccnc3)no2)c1` gave SENP8 block-1 3.2, SENP7 inh 80.2*, PPC-1+TRAIL kill 28.5, SENP8 block-2 64.7*, SENP6 inh 55.5*, TRAIL sens C8 32.7, SENP8 confirm 47.3, SENP6 confirm 78.0*, SENP7 conf 93.0*, Casp3 select 83.4* and Luc interf 28.9.
`COc1c2c(cc3ccc(=O)oc13)CCO2` gave SENP8 block-1 -317.5, SENP7 inh 2.4, SENP8 block-2 9.7, SENP6 inh -9.1 and TRAIL sens C8 0.4.
Screening C/C(=N\NC(=O)c1cc(-c2cccc(OC(C)C)c2)nc2ccccc12)c1cccnc1 returned SENP8 block-1 -152.9, SENP7 inh 1.0, SENP8 block-2 3.8, SENP6 inh -5.8 and TRAIL sens C8 36.7.
For O=C(CCNS(=O)(=O)c1ccccc1)Nc1ccccc1 the results were SENP8 block-1 10.5, SENP7 inh -3.4, SENP8 block-2 -7.5, SENP6 inh 3.3 and TRAIL sens C8 13.9.
